Screening results: PubChem BioAssay, National Center for Advancing Translational Sciences (NCATS)
Hits are enriched below; roughly 6.9% of the tested compounds scored in any of these assays.
PLK1 PBD inh: PLK1 (human) polo-box domain binding inhibition. P53350. Plk1 PBD binding of FITC phosphopeptide, fluorescence polarization. 2.8% of 360,000 active. Potency, µM, for inactives: max response, negative = inhibition, most hits filed as inhibitors. AID 720504; also: potency is read from the fitted curve at half-maximal effect; series mostly up to about 57 µM; % is scaled to controls: 0 for no effect and ±100 for the full control effect; nearly all actives have a fitted effect of over 65% in size
HP1b chromo inh: blocks HP1-beta chromodomain binding to methylated histone tails; 0.56% of 390,000 active; Potency, µM (series often up to 114 µM), for the others: top-dose activity change, negative = inhibition, most hits filed as inhibitors; AlphaScreen HP1-beta / biotin-H3K9me3 peptide binding; also: potency is read from the fitted curve at half-maximal effect; nearly all actives have a fitted effect of over 70% in size
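Compound inhibition of the preformed complex between 50 nM HP1-beta and 50 nM biotinylated H3K9me3 peptide was read by AlphaScreen. Buffer was PBS pH 7.4 with 0.01% Tween-20. Incubations ran 30 min at room temperature, with 10 ug/mL donor/acceptor beads.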
JMJD2A Tudor inh: JMJD2A Tudor domain (human) inhibition; AlphaScreen JMJD2A-Tudor / H3K4me3 peptide binding; AID 504339; 4.4% of 390,000 active; Potency, µM (doses to about 114 µM), for inactives: top-dose activity change, negative = inhibition, most hits filed as inhibitors; O75164; also: potency is read from the fitted curve at half-maximal effect; % is scaled to controls: 0 for no effect and ±100 for the full control effect; nearly all actives have a fitted effect of over 50% in size
VDR inhibitor: vitamin D3 receptor (human) inhibition; VDR-SRC2-3 peptide fluorescence polarization, 2 h; Potency, µM, without a hit: max response, negative = inhibition, usual class: inhibitors; 0.93% of 400,000 active; AID 504847; also: potency is read from the fitted curve at half-maximal effect; % is scaled to controls: 0 for no effect and ±100 for the full control effect
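After 23 nl compound addition and a short centrifugation, plates sat for 2 hours at ambient temperature; polarization of fluorescence then indicated loss of VDR binding to peptide SRC2-3.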
BAZ2B inh: blocks human BAZ2B | AlphaScreen BAZ2B-H3K14Ac peptide displacement | Potency, µM (titrated, usually from 114 µM), for inactives: top-dose activity change, negative = inhibition, most hits filed as inhibitors | 4.4% of 360,000 active | AID 504333; also: potency is read from the fitted curve at half-maximal effect; % is scaled to controls: 0 for no effect and ±100 for the full control effect; nearly all actives have a fitted effect of over 60% in size
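Protein-peptide AlphaScreen: BAZ2B 50 nM, b-H3K14Ac 50 nM, 1x PBS pH 7.4 + 0.01% Tween-20. Preincubation 30 min RT; cpd 30 min RT (top 110 uM); beads 20 min RT, light-protected.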
L3MBTL1 inh-1: L3MBTL1 (human) inhibition | Q9Y468 | AlphaScreen L3MBTL1–H3K9me1 peptide binding | Potency, µM (highest dose often 57.1 µM), without a hit: at the highest dose activity, negative = inhibition, actives largely listed as inhibitors | 0.66% of 230,000 active; also: potency is read from the fitted curve at half-maximal effect; % is scaled to controls: 0 for no effect and ±100 for the full control effect; nearly all actives have a fitted effect of over 60% in size
Target sequence (Q9Y468 whole entry, looked up): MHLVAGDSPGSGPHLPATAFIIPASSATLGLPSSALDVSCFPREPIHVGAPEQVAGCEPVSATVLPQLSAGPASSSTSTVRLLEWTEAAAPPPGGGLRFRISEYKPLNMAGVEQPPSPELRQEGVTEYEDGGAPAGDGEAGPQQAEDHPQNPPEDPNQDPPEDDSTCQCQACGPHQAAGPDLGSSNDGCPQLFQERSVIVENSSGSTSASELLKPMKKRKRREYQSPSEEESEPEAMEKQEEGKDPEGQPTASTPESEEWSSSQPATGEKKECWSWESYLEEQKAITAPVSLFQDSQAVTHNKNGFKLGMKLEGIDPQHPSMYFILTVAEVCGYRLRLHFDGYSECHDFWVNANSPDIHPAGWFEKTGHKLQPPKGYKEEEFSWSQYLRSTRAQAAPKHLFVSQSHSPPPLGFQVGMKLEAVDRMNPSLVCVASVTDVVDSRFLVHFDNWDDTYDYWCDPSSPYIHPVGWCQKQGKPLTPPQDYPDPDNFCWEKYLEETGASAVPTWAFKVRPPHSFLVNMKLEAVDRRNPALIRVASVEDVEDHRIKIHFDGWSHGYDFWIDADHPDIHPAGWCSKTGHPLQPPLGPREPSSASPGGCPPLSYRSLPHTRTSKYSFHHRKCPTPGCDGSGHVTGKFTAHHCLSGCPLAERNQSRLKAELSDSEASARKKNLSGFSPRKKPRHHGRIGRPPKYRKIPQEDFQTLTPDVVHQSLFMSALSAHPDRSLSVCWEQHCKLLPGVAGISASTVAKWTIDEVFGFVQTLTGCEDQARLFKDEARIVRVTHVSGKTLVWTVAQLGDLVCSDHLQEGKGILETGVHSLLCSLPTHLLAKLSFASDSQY
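AlphaScreen assay: L3MBTL1 (50 nM final) was preincubated 30 min at room temperature with biotinylated H3(1-15)K9me1 peptide (75 nM final), then 30 min with library compounds; streptavidin donor and nickel chelate acceptor beads (10 ug/mL final) added, 30 min dark.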
L3MBTL1 inh-2: validation of human L3MBTL1 methyl-lysine binding inhibitors; shares compounds with L3MBTL1 inh-1; Potency, µM, most hits filed as inhibitors; L3MBTL1 methyl-lysine binding inhibition, biochemical qHTS; 91% of 500 active; AID 540279; also: potency is read from the fitted curve at half-maximal effect; nearly all actives have a fitted effect of over 70% in size
AlphaScreen ctr2: interferes with AlphaScreen signal in L3MBTL1 counterscreen. 500 tested, under 10 active. shares compounds with L3MBTL1 inh-1. AID 602224. AlphaScreen counterscreen, signal inhibition. Potency, µM (highest dose often 57.1 µM), for inactives: at the top dose activity change, negative = inhibition, usual class: inhibitors; also: potency is read from the fitted curve at half-maximal effect; 0% is about no effect
ME-1 prolif: ME-1 cell growth inhibition. shares compounds with BAZ2B inh. ME-1 cell proliferation, ATP luminescence, 48 h. Potency, µM (highest dose often 56.1 µM), for the others: at the top dose activity change, negative = inhibition, most hits filed as inhibitors. 20% of 140 active. AID 504370
VDR inh confirm: confirmation of human vitamin D receptor inhibitors; shares compounds with VDR inhibitor; VDR-coactivator inhibition assay, qHTS confirmation; Potency, µM, actives largely listed as inhibitors; 89% of 840 active; also: potency is read from the fitted curve at half-maximal effect
VDR FP: VDR (human) coactivator binding inhibition, fluorescein polarization; shares compounds with VDR inhibitor; VDR-coactivator binding, fluorescein fluorescence polarization; Potency, µM (series often up to 57.1 µM), for the others: at the top dose activity change, negative = inhibition, most hits filed as inhibitors; 48% of 840 active; also: potency is read from the fitted curve at half-maximal effect
VDR bla reporter: inhibits human VDR in beta-lactamase reporter cells; 23% of 840 active; Potency, µM (doses to about 46.1 µM), for inactives: top-dose activity change, negative = inhibition, most hits filed as inhibitors; AID 602202; VDR beta-lactamase reporter cells, FRET ratio; cells co-treated with VDR agonist LG190178; shares compounds with VDR inhibitor; also: potency is read from the fitted curve at half-maximal effect; % is scaled to controls: 0 for no effect and ±100 for the full control effect
VDR viability: cytotoxic in counter-screen for VDR inhibitors. cytotoxicity counter-screen, cell viability, qHTS. 18% of 840 active. Potency, µM (series often up to 48.3 µM), inactives show at the highest dose activity change, negative = cytotoxicity, hits mostly cytotoxic. AID 602204. shares compounds with VDR inhibitor;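 also: potency is read from the fitted curve at half-maximal effect; plate controls were DMSO for no effect and high-concentration cycloheximide for full effect; nearly all actives have a fitted effect of over 75% in size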
TbPYK inh: confirmation of Trypanosoma brucei pyruvate kinase inhibitors; shares compounds with PLK1 PBD inh; recombinant TbPYK, Kinase-Glo ATP luminescence; Potency, µM (titrated, usually from 76.9 µM), inactives show at the highest dose activity change, negative = inhibition, most hits filed as inhibitors; 67% of 890 active; AID 720569; also: potency is read from the fitted curve at half-maximal effect; % is scaled to controls: 0 for no effect and ±100 for the full control effect; nearly all actives have a fitted effect of over 70% in size
TbPYK ADP-Glo: inhibits T. brucei pyruvate kinase in orthogonal ADP-Glo assay; shares compounds with PLK1 PBD inh; recombinant TbPYK, ADP-Glo luminescence, 60 min; Potency, µM (top dose mostly 76.9 µM), without a hit: top-dose activity change, negative = inhibition, most hits filed as inhibitors; 62% of 890 active; AID 720584; also: potency is read from the fitted curve at half-maximal effect; % is scaled to controls: 0 for no effect and ±100 for the full control effect; nearly all actives have a fitted effect of over 75% in size
The depositor's hits bear a star; ? = inconclusive; . = no result given; [ ] = dose if it differs, or a comment. Calls follow the shape of the dose curve; as a rule, active = well fitted curve in the direction sought with a large enough effect; inconclusive = small, poorly fitted or top-dose-only effect, or another doubt; inactive = no such curve, though single readings can be large; an effect the other way counts as inactive or inconclusive.

SMILES	PLK1 PBD inh	HP1b chromo inh	JMJD2A Tudor inh	VDR inhibitor	BAZ2B inh	L3MBTL1 inh-1	L3MBTL1 inh-2	AlphaScreen ctr2	others
CCOc1ccccc1NC(=O)NCc1ccccc1F	-4.8%	20.1%	-13.7%	1.0%	?	0.0%	.	.
O=C(O)c1cc(Cl)c2c(c1)[C@@H]1C=CC[C@@H]1[C@H](c1ccc(S(=O)(=O)N3CCOCC3)cc1)N2	26.7µM*	-21.7%	79.4µM*	?	50.1µM*	22.4µM*	26.7*	?
Cc1cc(C)cc(NC(=O)CSc2nc3[nH]ncc3c(=O)[nH]2)c1	-4.7%	33.5%	-13.0%	5.5%	1.9%	0.1%	.	.
Cc1c(N2C(=O)c3ccc4c5c(ccc(c35)C2=O)CC4)c(=O)n(-c2ccccc2)n1C	?	?	?	-0.7%	56.2µM*	12.6µM*	5.97*	0.9%
O=c1cc2c(=O)oc3cc(O)c(O)oc3c2c(O)c1O	?	1.58µM*	1.41µM*	-4.3%	1.78µM*	0.316µM*	0.168*	?	ME-1 prolif=-15.3%
CN(C)CCNC(=O)CN1C(=O)COc2ccc(S(=O)(=O)N3CCCC3)cc21	.	32.6%	9.4%	1.3%	-0.9%	.	.	.
C=C1c2cccc(O)c2C(O)=C2C(=O)[C@@]3(O)C(O)=C(C(N)=O)C(=O)[C@@H](N(C)C)[C@@H]3[C@@H](O)[C@H]12	.	.	.	?	.	.	.	.	ME-1 prolif=-2.8%
O=C(Nc1ccc2nc(-c3ccco3)c(-c3ccco3)nc2c1)N1CCN(c2ccccn2)CC1	5.32µM*	25.1µM*	?	89.1µM*	?	3.16µM*	2.99*	-1.0%
Cc1ccc(C)c(N2CCN(C(=O)CN3C(=O)COc4ccc(S(=O)(=O)N5CCOCC5)cc43)CC2)c1	.	0.7%	-14.2%	3.7%	-7.7%	.	.	.
COc1ccc(-c2nc(NC(=O)c3nc4nccc(C)n4n3)sc2C)cc1	-20.7%	32.9%	-35.0%	7.9%	1.2%	39.1%	.	.
O=C1NC(=O)/C(=C\c2ccc(O)cc2O)S1	-26.0%	?	20µM*	-24.8%	28.2µM*	3.98µM*	1.68*	?	TbPYK inh=28.2µM*;TbPYK ADP-Glo=28.2µM*
Cc1ccccc1Cn1c(=O)n(CCCC(=O)NCc2ccco2)c(=O)c2sccc21	-5.0%	4.4%	-19.7%	-1.1%	5.0%	.	.	.
CC(=O)c1ccc(NC(=O)CSc2nnc(-c3ccco3)c(-c3ccco3)n2)cc1	13.4µM*	31.6µM*	22.4µM*	22.4µM*	44.7µM*	25.1µM*	15*	?	TbPYK inh=28.2µM*;TbPYK ADP-Glo=31.6µM*
Cn1cnnc1SCC(=O)Nc1ncc([N+](=O)[O-])s1	?	?	28.2µM*	-16.9%	.	28.2µM*	1.68*	-0.1%
Cc1ccccc1NC(=O)CSc1nc2c(c(=O)n(C)c(=O)n2C)n1Cc1ccccc1F	.	36.4%	4.9%	-8.9%	-18.0%	.	.	.
COc1ccc(S(=O)(=O)N2CCOCC2)cc1N=Nc1sc(N)nc1-c1ccccc1	-18.6%	?	-26.9%	-20.8%	?	-25.2%	.	.	ME-1 prolif=-3.4%[25.6 µM]
COc1ccc(-c2[nH]c(-c3ccc(OC)c(OC)c3)nc2SCC(=O)Nc2ccccc2)cc1	.	-13.7%	?	16.1%	2.3%	.	.	.
O=P(O)(c1ccccc1)c1ccccc1O	-8.0%	53.5%	?	-18.7%	-35.0%	3.8%	.	.
COc1cccc(-c2nn3c(-c4cc(C)[nH]n4)nnc3s2)c1	2.6%	37.2%	-5.0%	1.9%	8.0%	7.4%	.	.
COC(=O)COc1ccc(C2Nc3c(Cl)ccc(C(=O)O)c3C3C=CCC32)cc1 (stereo not drawn)	21.2µM*	?	44.7µM*	?	50.1µM*	20µM*	16.8*	3.6%	TbPYK inh=?;TbPYK ADP-Glo=?
Cc1ccc(-c2cc(C(=O)O)c3cc(Br)ccc3n2)o1	11.9µM*	-24.8%	25.1µM*	31.6µM*	56.2µM*	31.6µM*	21.2*	-5.1%	VDR inh confirm=26.7*;VDR FP=?;VDR bla reporter=32.9%;VDR viability=12.9%;TbPYK inh=11.2µM*;TbPYK ADP-Glo=14.1µM*
COC(=O)c1ccc(-c2noc(CN3CCCCC3c3nccn3C)n2)cc1 (stereo not drawn)	-10.7%	20.7%	-21.7%	8.2%	-6.9%	-7.8%	.	.
